“And” between values parts separate entries of the source, which are not always exact repeats. Identical values can stand only once. Results filed as inconclusive are left out. Where a call stands in place of a potency, no number is given. A structure can be active in one record and inactive in another. The source made the active and inactive calls. Unless noted, calls come from the whole dose curve.
Tests used:
[1] = qHTS assay to identify small molecule agonists of the vitamin D receptor (VDR) signaling pathway - cell viability counter screen (AID 743224; active = well fitted curve in the direction sought with a large enough effect in the repeat runs; an effect the other way counts as inactive or inconclusive; note: nearly all actives have a fitted effect of over 50% in size; note: potency is the fitted concentration of half-maximal effect)
Procedure, shortened: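 Cells: VDR-bla, 2,000/well, settled 4 h. Treatment: compounds in DMSO, 16 h, 37C/5% CO2. Readout: CellTiter-Glo luminescence after 30 min RT.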

[2] = qHTS assay to identify small molecule antagonists of the vitamin D receptor (VDR) signaling pathway - cell viability counter screen (AID 743225; active = well fitted curve in the direction sought with a large enough effect in the repeat runs; an effect the other way counts as inactive or inconclusive; note: nearly all actives have a fitted effect of over 50% in size)
Procedure, shortened: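 Parallel cytotoxicity test: VDR-UAS-bla HEK 293T, 3 nM (final) 1-alpha,25-dihydroxyvitamin D3 with test compound, 16 h, 37C. Endpoint is CellTiter-Glo luminescence in the same wells.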

[3] = qHTS assay to identify small molecule agonists of the NFkB signaling pathway (AID 1159509; active = well fitted curve in the direction sought with a large enough effect in the signal ratio in the repeat runs, not every such curve was filed as active; the % refers to the signal ratio; note: series mostly up to about 61 µM)
Procedure, shortened: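 Pathway activation was measured in ME-180 cells stably expressing beta-lactamase under NF-kB response element control. Substrate cleavage was read as the 460/530 nm emission shift after 5 hr compound incubation.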

[4] = qHTS assay to identify small molecule agonists of the NFkB signaling pathway - cell viability counter screen (AID 1159515); note: nearly all actives have a fitted effect of over 55% in size; note: potency is the fitted concentration of half-maximal effect
Procedure, shortened: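 Cells are seeded (2,000 NFkB-bla ME-180 per well), rested overnight, and dosed with DMSO-dissolved compounds for 5 hr at 37 C. Viability is then read by CellTiter-Glo luminescence after 30 min at room temperature.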

[5] = qHTS assay to identify small molecule agonists of the endoplasmic reticulum stress response signaling pathway - cell viability counter screen (AID 1159517); note: nearly all actives have a fitted effect of over 50% in size; note: potency is the fitted concentration of half-maximal effect
Procedure, shortened: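 ESRE-bla HeLa cells (1,500/well) were plated overnight at 37 C and exposed to compounds for 5 hr. After the 2 hr beta-lactamase substrate read, CellTiter-Glo went into the same wells, and luminescence was read after 30 min at room temperature.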

[6] = qHTS assay to identify small molecule antagonists of the retinoid-related orphan receptor gamma (ROR-gamma) signaling pathway - cell viability counter screen (AID 1159520; active = well fitted curve in the direction sought with a large enough effect in the repeat runs; an effect the other way counts as inactive or inconclusive; note: nearly all actives have a fitted effect of over 50% in size; note: potency is the fitted concentration of half-maximal effect)
Procedure, shortened: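 Cytotoxicity was read from cellular ATP (CellTiter-Glo luminescence) after 16 hr at 37 C with 1 uM doxycycline induction. The inducer was added 2 hr after compound transfer to Tet-on ROR gamma CHO cells.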

[7] = biological target: Nuclear receptor ROR-gamma (Homo sapiens) (UniProt P51449); assay: qHTS assay to identify small molecule antagonists of the retinoid-related orphan receptor gamma (ROR-gamma) signaling pathway (AID 1159521; active = well fitted curve in the direction sought with a large enough effect in the repeat runs; an effect the other way counts as inactive or inconclusive; note: nearly all actives have a fitted effect of over 50% in size; note: potency is the fitted concentration of half-maximal effect)
Procedure, shortened: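 Decreased RORE-driven luciferase luminescence indicates antagonism. Tet-on RORγ CHO cells received compound, then 1 uM final doxycycline 2 h later; signal read after 16 h incubation.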

[8] = qHTS assay to identify small molecule agonists of the AP-1 signaling pathway - cell viability counter screen (AID 1159525); note: nearly all actives have a fitted effect of over 55% in size; note: potency is the fitted concentration of half-maximal effect
Procedure, shortened: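 Intracellular ATP by Cell Titer Glo luminescence (30 min, RT) in the same ME-180 AP-1-bla wells after the 5 h compound exposure at 37 °C. Normalised to tetra n-octyl ammonium bromide and DMSO controls.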

[9] = qHTS assay to identify small molecule agonists of the AP-1 signaling pathway (AID 1159526)
[10] = qHTS assay to identify small molecule agonists of the endoplasmic reticulum stress response signaling pathway (AID 1159516; active = well fitted activation curve with a large enough effect in the signal ratio in the repeat runs, not every such curve was filed as active; the % refers to the signal ratio)
Procedure, shortened: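 Cells are seeded at 1,500 per well and incubated overnight. Compounds in DMSO are added for 5 hr at 37 C, then beta-lactamase FRET substrate for 2 hr at room temperature, and fluorescence at 460 and 530 nm is measured.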

SMILES | Potency [1] | Potency [2] | outcome [3] | Potency [4] | Potency [5] | Potency [6] | Potency [7] | Potency [8] | outcome [9] | Potency [10]
O=CCCCC=O | inactive | inactive | inactive | inactive | 54.9 µM (active) | 61.1 µM (active) | 29.6 µM (active) and inactive | inactive | inactive | –
CCCCc1oc2ccccc2c1C(=O)c1cc(I)c(OCCN(CC)CC)c(I)c1 | 15.6 µM (active) and 26.6 µM (active) | – | inactive | 31.1 µM (active) and 26.8 µM (active) | 39.2 µM (active) | 43.6 µM (active) | 19.5 µM (active) and 26.6 µM (active) | 31.1 µM (active) | – | inactive
Nc1ccccc1N | inactive | – | inactive | inactive | inactive | inactive | inactive | inactive | inactive | –
O=C1c2cccc(O)c2C(=O)c2c(O)cccc21 | inactive | inactive | inactive | inactive | inactive | inactive | inactive | inactive | – | –
c1ccc(Nc2ccccc2)cc1 | inactive | inactive | inactive | inactive | inactive | 54.4 µM (active) and inactive | 13.7 µM (active) and inactive | inactive | – | inactive
COc1ccc(C(=O)CC(=O)c2ccc(C(C)(C)C)cc2)cc1 | inactive | inactive | inactive | inactive | inactive | inactive | – | inactive | inactive | inactive
c1ccc2cc(Nc3ccc(Nc4ccc5ccccc5c4)cc3)ccc2c1 | inactive | inactive | inactive | inactive | inactive | inactive | inactive | inactive | inactive | –
CCOC(=O)C(C#N)=C(c1ccccc1)c1ccccc1 | inactive | inactive | inactive | inactive | inactive | inactive | – | inactive | inactive | inactive
Cc1cccc([N+](=O)[O-])c1C | inactive | – | inactive | inactive | inactive | inactive | – | inactive | inactive | inactive
OC1CCCCCCCCCCC1 | inactive | – | inactive | inactive | inactive | inactive | inactive | inactive | – | –
CC(=O)Oc1ccccc1C(=O)Nc1ncc([N+](=O)[O-])s1 | 12.6 µM (active) | – | inactive | inactive | 889 nM (active) and inactive | 3.93 µM (active) and 5.31 µM (active) | inactive | inactive | inactive | –
COC(=O)C1=C(C)NC(C)=C(C(=O)OCCN(C)Cc2ccccc2)C1c1cccc([N+](=O)[O-])c1 (configuration not stated) | 54.6 µM (active) | – | inactive | inactive | inactive | 60.8 µM (active) | 30.5 µM (active) and 29.8 µM (active) | inactive | – | inactive
CCCCOCCOCCOCCO | inactive | inactive | inactive | inactive | – | inactive | inactive | inactive | inactive | inactive
O=C1OC2(c3cc(Br)c(O)c(Br)c3Oc3c2cc(Br)c(O)c3Br)c2c(Cl)c(Cl)c(Cl)c(Cl)c21 | inactive | inactive | inactive | inactive | inactive | inactive | – | inactive | inactive | –
CCCCC/C=C/C=C/C=O | inactive and 49 µM (active) | – | inactive | inactive | inactive | – | inactive | inactive | inactive | –
C=C(C)C1CC=C(C)CC1 (configuration not stated) | inactive | inactive | – | inactive | inactive | inactive | – | inactive | inactive | inactive
C#C[C@]1(O)CC[C@H]2[C@@H]3CCc4cc(OC)ccc4[C@H]3CC[C@@]21C | inactive | – | inactive | inactive | inactive | inactive | inactive | inactive | – | inactive
Nc1ccc(Nc2ccccc2)cc1 | inactive | – | inactive | inactive | inactive | inactive | inactive and 27.3 µM (active) | inactive | – | inactive
O=C=Nc1ccc(Cc2ccc(N=C=O)cc2)cc1 | inactive | inactive | inactive | inactive | inactive | inactive | inactive | inactive | inactive | –
